Assay outcomes deposited in PubChem by several laboratories.
FadD28 binding: M. tuberculosis FadD28 bisubstrate binding inhibition | FadD28 bisubstrate probe binding, fluorescence polarization | inhibition, % at 12.5 µM | 0.22% of 360,000 active | AID 588549; in the data active = inhibition above about 8.5%, passing the limit was not always enough; inconclusive = no clear call, values can overlap the other calls
Mtb hypoxia inh: Mtb hypoxia fluorescent reporter inhibition; fluorescence inhibition, % (concentration not given with the values); 0.1% of 300,000 active; M. tuberculosis hypoxia-regulated fluorescent reporter, fluorescence; AID 1159583; in the data active = fluorescence inhibition mostly above about 23%, no sharp cut-off; inactive = mostly below about 17%
3CLpro inhibitor: SARS-CoV 3CLpro protease inhibition; P0C6X7; recombinant SARS-CoV 3CLpro, quenched FRET peptide cleavage; inhibition, % at 6 µM; 0.14% of 290,000 active; AID 1706; in the data active = inhibition above about 12%
VHR inh abs: inhibitors of human VHR1 phosphatase (DUSP3); inhibition, % at 13.3 µM; 0.52% of 290,000 active; recombinant VHR phosphatase, pNPP absorbance; P51452; in the data active = inhibition above about 50%
Target sequence (P51452 whole entry, looked up): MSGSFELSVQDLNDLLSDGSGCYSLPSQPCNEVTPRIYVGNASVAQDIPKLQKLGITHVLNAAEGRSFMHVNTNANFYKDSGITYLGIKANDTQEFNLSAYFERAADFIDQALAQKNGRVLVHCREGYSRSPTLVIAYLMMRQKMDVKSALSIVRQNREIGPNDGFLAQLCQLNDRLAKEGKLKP
BioA inh-1: blocks M. tuberculosis BioA enzyme activity | purified M. tuberculosis BioA enzyme, plate reader | inhibition, % at 9.99 µM | 0.096% of 360,000 active | AID 602481; in the data active = inhibition above about 40%; inconclusive = no clear call, values can overlap the other calls
BioA inh-2: blocks M. tuberculosis BioA aminotransferase; shares compounds with BioA inh-1; purified BioA enzyme, plate reader, dose response; max activity, %; 310 tested, under 10 active; AID 651679;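 also: top concentration of the dilution series was 10 µM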
HepG2 cytotox: cytotoxicity in HepG2 cells. shares compounds with BioA inh-1. plate reader. max activity, %. 310 tested, under 10 active. AID 651898
3T3 cytotox 5: kills NIH3T3 cells; shares compounds with BioA inh-1; 310 tested, under 10 active; NIH3T3 cytotoxicity, plate reader; activity change, negative = cytotoxicity, % at 26 µM
Starred values were filed as active, the others as inactive; i = inactive; ? = inconclusive; . = not tested or not shown; [ ] = another dose, or the depositor's remark. Compounds with a hit are over-represented: about 0.7% of the library has one in this group of screens. Unless noted, no rule for the calls is given here.

SMILES	FadD28 binding	Mtb hypoxia inh	3CLpro inhibitor	VHR inh abs	BioA inh-1	BioA inh-2	HepG2 cytotox	3T3 cytotox 5
O=C(N[C@H]1CC[C@@H](CCn2cc(-c3cccnc3)nn2)O[C@H]1CO)c1ccccc1F	.	.	.	.	47*	3	i	2
NC(=O)c1ccc(Oc2cccc3cccnc23)c([N+](=O)[O-])c1	-3	16	4	22	42*	25	20	7
CC1CC2C3CCC4=CC(=O)C=C[C@]4(C)[C@@]3(Cl)C(O)C[C@]2(C)[C@@]1(O)C(=O)CO (some centres undefined)	.	13	.	.	.	.	.	.
O=C(Nc1ccc(F)c(Cl)c1)C1CCCN(c2cnccn2)C1 (centres undefined)	-2	.	-2	2	41*	-4	-8	-9
O=C(Nc1ccc(Br)cn1)c1ccc(Br)s1	-3	10	8	15	-1	.	.	.
Cc1cccc(C(=O)NC2CCN(CC(=O)Nc3ccccc3Cl)CC2)c1	-5	10	3	19	49*	-5	-6	-13
CCN(CC)c1ccc2cc(C(=O)c3cccs3)c(=O)oc2c1	1	.	.	.	91*	-7	49	-9
COc1cc2cnc(-c3cccnc3)cc2cc1OC	-1	24	.	.	46*	-6	-11	-1
Nn1c(SC/C=C/c2ccccc2)nnc1-c1cccnc1	-1	-1	1	-19	109*	4	-11	12
Cn1nnc2cc(C(=O)N3CCC(c4ccccc4)C3)ccc21 (centres undefined)	-2	7	2	-1	66*	-10	-13	-8
O=C(CN1C(=O)/C(=C/c2cccc(Br)c2)SC1=S)Nc1cccnc1	0	.	1	9	88*	5	4	0
COc1ccc(OC)c2[nH]c(=O)c(CCNS(=O)(=O)c3ccc(F)cc3)cc12	2	3	-5	-9	-5	.	.	.
O=C(CSc1nncs1)N1c2ccccc2Sc2ccccc21	-14	7	-3	19	44*	-2	-12	-3
Cc1cc(C)n(-c2ccc(C(=O)Nc3ccc4c(c3)OCO4)cc2)n1	-7	10	5	11	44*	-8	-8	3
O=C(c1ccc(S(=O)(=O)Nc2ccccc2F)cc1)N1CCN(c2ccccc2O)CC1	-1	0	.	.	67*	-6	16	-5
O=C1C=C(c2ccc(CO)cc2)CC(c2ccc3c(c2)OCO3)C1 (centres undefined)	.	19	.	.	.	.	.	.
CCN(CC)c1ccc2cc(-c3nc4ccccc4[nH]3)c(=O)oc2c1	0	-40	-40	6	-10	.	.	.
CC(=O)NC(=Cc1ccc2c(c1)OCO2)C(=O)NCCO	.	4	.	.	.	.	.	.
CC(=O)c1ccc(C(=O)N2CCCC(C(=O)c3ccc(Cl)cc3)C2)s1 (centres undefined)	-5	15	-1	-7	49*	-6	7	-2
CCNC(=O)C[C@H]1CC[C@@H]2[C@@H](COc3ccc(NC(=O)Nc4cccc(F)c4)cc3C(=O)N2C)O1	.	.	.	.	42*	6	i	-4
O=C1C(=O)N(CCN2CCOCC2)C(c2cccnc2)C1=C(O)c1ccc(Cl)cc1 (centres undefined)	.	6	.	.	.	.	.	.
Cc1ccc(Cc2c(C)nc3nc(SCC(=O)NCc4ccco4)nn3c2C)cc1	-1	5	0	4	50*	-6	12	0
CN(C(=O)COC(=O)C1=COCCO1)C1(C#N)CCCCC1	-1	4	.	.	-4	.	.	.
O=C(CSc1nnc(-c2ccncc2)n1-c1ccc(Cl)cc1)NCc1cccs1	-2	15	-1	-7	47*	-10	-13	-8
Cc1ccc(NC(=O)CCCN2C(=O)/C(=C/C=C/c3ccccc3)SC2=S)cc1	0	11	-4	13	-4	.	.	.
SMILES	FadD28 binding	Mtb hypoxia inh	3CLpro inhibitor	VHR inh abs	BioA inh-1	BioA inh-2	HepG2 cytotox	3T3 cytotox 5
CCCCCc1c(C)nc(N2CCc3ccccc3C2)[nH]c1=O	-4	1	3	13	0	.	.	.
COc1ccccc1-c1c(-c2ccc(OCC(=O)NN)cc2O)n[nH]c1C(F)(F)F	-15	0	2	5	1	.	.	.
Cc1c(OCC(=O)NCc2ccccn2)ccc2c3c(c(=O)oc12)CCCC3	-1	12	2	6	-2	.	.	.
O=C(Nc1cccnc1)c1cc2nc(C3CC3)cc(C(F)(F)F)n2n1	-1	.	-2	11	90*	-3	19	0
CC(=O)c1ccc(NC(=O)COC(=O)Cc2ccsc2)cc1	1	.	.	.	47*	-6	12	-3
Cn1ncc2cc3c(Nc4ccc(Cl)cc4)cccc3nc21	0	.	.	.	81*	-4	-9	-3
CC(C)NC(=O)N(C)CC1Oc2ccc(NS(=O)(=O)c3ccc(F)cc3)cc2C(=O)N(C(C)CO)CC1C (centres undefined)	.	9	.	.	.	.	.	.
COC(=O)C1C(=O)C=C(Nc2ccc(F)cc2)CC1c1ccc(OC)cc1 (centres undefined)	-5	10	-2	15	75*	-6	8	-2
COc1ccc(SCCN2CCC(C)CCC2=O)cc1 (centres undefined)	.	21	.	.	.	.	.	.
N#Cc1ccc(C23OCCN2CCn2nc4ccccc4c23)cc1 (centres undefined)	-2	-2	.	.	1	.	.	.
O=C(Nc1cccnc1)C1CCN(S(=O)(=O)c2ccc(Cl)cc2)CC1	-1	-3	3	23	85*	-9	-13	-2
CN(C(=O)CSc1nc2ccccc2c(=O)n1-c1ccccc1Cl)C1CCS(=O)(=O)C1 (centres undefined)	-2	15	.	.	50*	10	-8	1
COc1ccc(CCN(C)c2ccc(C(N)=O)cc2[N+](=O)[O-])cc1OC	0	14	-2	-19	49*	-8	-12	-9
Oc1cccc(/C=N/N(Cc2ccccc2)c2ccccc2)c1	-1	.	4	9	.	.	.	.
Cc1nc2nc(SCC(=O)N3CCOCC3)nn2c(C)c1Cc1ccccc1	0	6	0	29	111*	-4	-7	-6
Nn1c(SCc2nc3ccccc3[nH]2)nnc1-c1cccnc1	-6	0	0	-8	59*	-8	-6	1
Cc1cc(C(=O)NN=Cc2ccc(Cl)c([N+](=O)[O-])c2)c(C)n1-c1ccc(F)cc1	.	-15	.	.	.	.	.	.
COc1ccc(C(C)NC(=O)Nc2ccc(C(C)=O)cc2)cc1OC (centres undefined)	-1	0	-2	18	43*	-4	7	5
COc1ccc(OC)c(-c2cc(C(=O)Nc3ccc(F)cc3F)no2)c1	-4	11	3	50	0	.	.	.
